Activity calls are given as the source filed them. How the source made its calls: active means hit-call score of the fitted dose curve at least 0.9, where 1 is the maximum; inactive means score below 0.9.
Each compound was assayed on Nuclear factor NF-kappa-B p105 subunit (Homo sapiens) (UniProt P19838) (assay: LTEA_HepaRG_NFKB1: Life Technologies and Expression Analysis (LTEA) Assay for Nuclear Factor Kappa B Subunit 1 (NFKB1) using HepaRG (AID 2283521;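 on outcome: TaqMan qRT-PCR transcript normalised to ACTB GAPDH and POLR2A housekeeping genes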)). Conditions: mRNA level, 48 h; actives raise or lower the signal.
Nuclear factor NF-kappa-B p105 subunit (Homo sapiens), sequence (P19838 whole entry, looked up): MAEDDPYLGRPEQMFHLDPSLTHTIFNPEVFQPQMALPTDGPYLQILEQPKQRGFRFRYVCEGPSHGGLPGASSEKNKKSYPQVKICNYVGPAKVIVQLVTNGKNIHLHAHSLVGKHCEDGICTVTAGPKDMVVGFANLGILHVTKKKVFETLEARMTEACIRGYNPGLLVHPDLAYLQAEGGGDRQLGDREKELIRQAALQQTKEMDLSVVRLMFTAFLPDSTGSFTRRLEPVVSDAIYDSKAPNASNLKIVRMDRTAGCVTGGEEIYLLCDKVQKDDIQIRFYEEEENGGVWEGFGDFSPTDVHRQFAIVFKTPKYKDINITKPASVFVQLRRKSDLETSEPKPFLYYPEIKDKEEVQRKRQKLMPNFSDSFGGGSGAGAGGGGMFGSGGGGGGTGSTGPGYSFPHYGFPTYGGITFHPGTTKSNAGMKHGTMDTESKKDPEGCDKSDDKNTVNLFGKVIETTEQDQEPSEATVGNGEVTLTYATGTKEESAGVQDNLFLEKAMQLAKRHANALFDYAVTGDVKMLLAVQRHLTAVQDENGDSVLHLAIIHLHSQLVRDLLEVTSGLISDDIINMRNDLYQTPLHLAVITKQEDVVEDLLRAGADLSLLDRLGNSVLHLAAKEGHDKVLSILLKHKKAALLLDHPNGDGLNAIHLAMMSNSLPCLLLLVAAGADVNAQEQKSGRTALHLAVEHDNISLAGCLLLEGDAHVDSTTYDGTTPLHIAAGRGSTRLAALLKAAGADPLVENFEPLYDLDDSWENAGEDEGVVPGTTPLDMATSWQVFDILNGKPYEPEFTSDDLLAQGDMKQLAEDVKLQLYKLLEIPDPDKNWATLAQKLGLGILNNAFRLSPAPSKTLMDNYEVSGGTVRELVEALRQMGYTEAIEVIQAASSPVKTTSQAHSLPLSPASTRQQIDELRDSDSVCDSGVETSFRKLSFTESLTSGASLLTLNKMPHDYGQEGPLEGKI
Method: LTEA_HepaRG is a cell based, multiplexed-readout assay that uses HepaRG, a human liver cell line, with measurements taken at 48 hours after chemical dosing on a 96-well plate.LTEA_HepaRG_NFKB1 is one of 102 assay component(s) measured in the LTEA HepaRG cell culture assay. It is a marker of Cell proliferation, survival, death.Data from the assay component LTEA_HepaRG_NFKB1 was analyzed into 1 endpoint. This assay endpoint, LTEA_HepaRG_NFKB1, was analyzed with bidirectional fitting relative to DMSO as the negative control and baseline of activity. Using a type of inducible reporter, measures of mRNA induction for gain or loss-of-signal activity can be used to understand regulation of transcription factor activity. To generalize the intended target to other relatable targets, this assay endpoint is annotated to the dna binding intended target family, where the subfamily is NF-kappa B.
A total of 1060 chemcials from the ToxCast library were tested in eight-point concentration-response experiments. Cell culture and cytotoxicity assays were conducted at Thermo Fisher Scientific's Custom Services facility (Madison, WI). A single lot of human HepaRG cells (Thermo Fisher Scientific, Frederick, MD) was used for the cell culture experiments. 96-well format collagen type I coated plates of human HepaRG cells were prepared using established methods. Briefly, cryopreserved HepaRG cells were thawed, plated at a density of approximately 100,000 cells/well in HepaRG Thaw, Plate, and General Purpose media (HPRG770, Thermo Fisher Scientific), and incubated for 48 hours. 0.5% DMSO was selected as vehicle control to balance the requisite need of DMSO in HepaRG cultures to maintain differentiation (for example, baseline metabolism, proportions of hepatocytes vs. cholangiocytes), while enabling further hepatic receptor pathway activation (for example, PXR and CAR) in response to chemical exposure. 48 hours after plating, the culture medium was replaced with HepaRG Serum-Free Incudtion Media. Cells were exposed to each test chemical in duplicate and maintained in CO2 incubators for another 48 hours. Chemical plates were thawed to room temperature and 200x concentrations of treatment groups were prepared. 8-point conentration-reponse curves were made with the highest exposure at 100 uM, followed by half-log dilutions, all in 0.5% DMSO. Each test plate contained variouse controls, induction positive controls (1mM phenobarbital), cytotoxicity positive controls ([…] aflatoxin B1), vehicle controls (0.5% DMSO), and total lysis controls (0.5% DMSO). Cell morphology images were taken using an Essen IncuCyte FLR automated microscope, with six 96-well plates imaged in about 24 minutes. Images were captured and exported and JPEG files. Spent culture media was transfered to black-well plates for the LDH assay, and remaining media was sorted at -80 C for later use. Cells were treated with RLT buffer and frozen until shipped for gene expression analysis. Total RNA was isolated from the cell suspension in 75 uL of Buffer RLT (Qiagen, Germantown, MD 20874) by Quintiles/Expression Analysis (Durham, NC) using a custom isolation procedure. Total RNA from each plate well was transferred to a preamplification plate. Fluidigm's 96.96 Dynamic ArrayTM (Fluidigm, Amsterdam, the Netherlands) technology was used for gene expression analyses by quantitative reverse transcription polymerase chain reaction (qRT-PCR, performed by Quintiles/Expression Analysis, Durham, NC)89. Standard TaqManTM Assays (Applied Biosystems/ThermoFisher Scientific, Foster City, CA) were used to assess the expression of 93 genes selected based on their selectivity and sensitivity to important hepatic receptors known to be modulated by environmental chemicals; importance in human hepatocyte functionality; and hepatotoxicity. […]

outcome, inactive:
OCCO
Cc1cc(F)ccc1-c1cc(N2CC[C@@H](O)[C@H]2CO)ncc1N(C)C(=O)C(C)(C)c1cc(C(F)(F)F)cc(C(F)(F)F)c1
O=C(O)c1ccccc1C(=O)OCc1ccccc1
CCCCCCCCN(C)CCCCCCCC
Cc1c2ccccc2c(C)c2c1ccc1ccccc12
c1ccc2n[nH]nc2c1
CCCC(=O)OCCC(C)C
Cc1cc2c(cc1C(F)(F)F)N(C(=O)Nc1ccc(Oc3cccnc3C)nc1)CC2
COCC(C)OCC(C)OCC(C)O (stereo not given)
CCCCCCCCOC(=O)c1cc(O)c(O)c(O)c1
O=c1[nH]sc2ccccc12
CCCCCCCCOc1ccc(C(=O)c2ccccc2)c(O)c1
CCCCCCCCCC(=O)O
O=C1c2ccccc2C(=O)N1CCc1noc(-c2ccc(CN3CCCCCC3)s2)n1
O=c1ccc2ccccc2o1
Cc1ccc2oc(CN(Cc3ccccc3)C(=O)Nc3c(F)cc(F)cc3F)c(-c3ccc(Cl)cc3)c2c1
O=c1c(-c2ccc(O)cc2)coc2cc(O)cc(O)c12
CC(=O)N1CCN(c2ccc(OC[C@H]3CO[C@](Cn4ccnc4)(c4ccc(Cl)cc4Cl)O3)cc2)CC1
CO[C@H]1/C=C/O[C@@]2(C)Oc3c(C)c(O)c4c(O)c(c(/C=N/N5CCN(C)CC5)c(O)c4c3C2=O)NC(=O)/C(C)=C\C=C\[C@H](C)[C@H](O)[C@@H](C)[C@@H](O)[C@@H](C)[C@H](OC(C)=O)[C@@H]1C
c1ccc(C[n+]2cccc3ccccc32)cc1
NCc1cccc(C2CCN(C(=O)c3ccc(C#Cc4ccccc4F)o3)CC2)c1
CCCCOC(=O)CC(CC(=O)OCCCC)(OC(C)=O)C(=O)OCCCC
CN1C(=O)CC[C@H]1c1cccnc1
CC(C)(c1cc(Br)c(O)c(Br)c1)c1cc(Br)c(O)c(Br)c1
CC[C@@H]1C[C@H](N(Cc2cc(C(F)(F)F)cc(C(F)(F)F)c2)C(C)=O)c2cc(C(F)(F)F)ccc2N1C(=O)OC(C)C
C[C@]12CC[C@@H]3c4ccc(O)cc4CC[C@H]3[C@@H]1CCC2=O
Clc1ccccc1C(c1ccccc1)(c1ccccc1)n1ccnc1
Cc1cccc2ccccc12
O=C(OCCCCCCOC(=O)c1ccccc1)c1ccccc1
CCCCCc1ccc(N)cc1
CCN(Cc1cccc(S(=O)(=O)O)c1)c1ccc(C(=C2C=CC(=[N+](CC)Cc3cccc(S(=O)(=O)O)c3)C=C2)c2ccccc2S(=O)(=O)[O-])cc1
O=CCCCC=O
COc1cccc([C@H](O)C2CCN(CCc3ccc(F)cc3)CC2)c1OC

AC50, active:
CC(C)(C)c1cc(/C=C2\SC(N)=NC2=O)cc(C(C)(C)C)c1O 93.6 µM
CCN(CC)C(=O)c1cc(S(=O)(=O)Cc2ccccc2)c(N2CCC(c3ccccc3)CC2)cc1N(CC)CCN(C)C 28.1 µM
O=C(O)Cc1cc(I)c(Oc2ccc(O)c(I)c2)c(I)c1 71.8 µM
CN1C(=O)N(c2ccccc2Br)Cc2cnc(Nc3ccc4c(c3)OCC(CO)O4)nc21 (stereo not given) 19.5 µM
COc1ccc2cc(S(=O)(=O)N[C@H](CC(=O)N[C@H](Cc3ccc(CN4[C@H](C)CCC[C@@H]4C)cc3)C(=O)N(C)C(C)C)c3ccc4c(c3)OCO4)ccc2c1 31.2 µM
CN(C[C@@H](CC[N+]12CCC(C3CCCCC3)(CC1)CC2)c1ccc(Cl)c(Cl)c1)C(=O)c1cc(C(F)(F)F)cc(C(F)(F)F)c1 89.7 µM
NC(=O)c1nc(-c2cccc(-c3cc(F)ccc3OCC(F)(F)C(F)(F)F)c2)n[nH]1 82.8 µM

Source: PubChem BioAssay (EPA / NIEHS)
